Most compounds without a hit are left out; they make up all but 2.1% or so of the library.
PABP1 MLLE inh = blocks PAM2 peptide binding to the PABP1 MLLE domain; P11940; GST-MLLE / FITC-PAM2 fluorescence polarization; AID 588489; inhibition, % at 20 µM; hit rate 0.36% among 360,000; in the data active = inhibition above about 35%, passing the limit was not always enough;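 also: plate controls were DMSO wells with GST-MLLE for no effect and wells lacking GST-MLLE protein for full effect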
CendR NRP1 mod = alters CendR peptide binding to human NRP-1 | AID 602438 | hit rate 0.85% among 360,000 | O14786 | FAM-RPARPAR peptide binding to NRP-1, fluorescence polarization | inhibition, % at 25 µM;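 active = inhibition or corrected inhibition above about 18%, plus a signal ratio from 0.5 to 1.5, limit read from the data, passing the limit was not always enough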
Target sequence (O14786 whole entry, looked up): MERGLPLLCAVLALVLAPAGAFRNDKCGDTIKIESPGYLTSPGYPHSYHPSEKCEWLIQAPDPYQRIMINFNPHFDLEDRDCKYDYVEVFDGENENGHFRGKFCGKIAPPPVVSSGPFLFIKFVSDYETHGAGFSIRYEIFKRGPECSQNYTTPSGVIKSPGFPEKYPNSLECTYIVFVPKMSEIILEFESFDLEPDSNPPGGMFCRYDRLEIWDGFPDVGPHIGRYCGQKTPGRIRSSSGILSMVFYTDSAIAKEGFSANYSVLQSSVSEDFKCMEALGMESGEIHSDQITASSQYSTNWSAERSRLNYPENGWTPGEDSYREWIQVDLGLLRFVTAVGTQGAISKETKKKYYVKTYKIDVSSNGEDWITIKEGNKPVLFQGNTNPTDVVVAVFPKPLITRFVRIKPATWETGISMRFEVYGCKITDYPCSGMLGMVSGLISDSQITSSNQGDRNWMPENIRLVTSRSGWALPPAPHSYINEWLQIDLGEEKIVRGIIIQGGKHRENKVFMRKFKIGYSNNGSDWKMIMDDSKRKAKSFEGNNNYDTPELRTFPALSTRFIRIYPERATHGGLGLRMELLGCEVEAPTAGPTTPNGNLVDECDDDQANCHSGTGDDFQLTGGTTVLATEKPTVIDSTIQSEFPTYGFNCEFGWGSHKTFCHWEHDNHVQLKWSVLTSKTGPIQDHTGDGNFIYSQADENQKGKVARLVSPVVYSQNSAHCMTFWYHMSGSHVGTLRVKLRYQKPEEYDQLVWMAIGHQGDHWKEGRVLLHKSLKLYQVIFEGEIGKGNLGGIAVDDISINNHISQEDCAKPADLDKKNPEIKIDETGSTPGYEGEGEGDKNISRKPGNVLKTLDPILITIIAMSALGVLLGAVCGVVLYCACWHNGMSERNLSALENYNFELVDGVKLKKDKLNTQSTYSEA
eIF4H inh = inhibitors of RNA binding by human eIF4H; Q15056; eIF4H fluorescence polarization binding assay; inhibition, % at 35 µM; hit rate 0.94% among 290,000; AID 2012;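 also: calls also rest on retests at 20 µM and on dose response follow-up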
PABP polyA inh = PABP-poly(A) binding inhibition. PABP-poly(A) RNA binding, fluorescence polarization. inhibition, % at 35 µM. hit rate 1% among 290,000. AID 2014;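 also: calls also rest on retests at 20 µM and on dose response follow-up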
* hit, by the source's call; x = no result shown; + = active, no number. Unless noted, no rule for the calls is given here.

SMILES | PABP1 MLLE inh | CendR NRP1 mod | eIF4H inh | PABP polyA inh
O=C(CSc1nnc(-c2ccc(OC(F)F)cc2)o1)NC(=O)NCc1ccco1 | -129 | -25 | 66* | 31
O=C(CSc1ccccc1F)NC(=O)NCc1ccco1 | -2 | -6 | 77* | 14*
Cc1coc(C)c1C(=O)Nc1ccc2ccccc2c1 | 1 | 17 | 0 | 1
CC(CCC(C)C(C)(C)C)[C@@H]1CC[C@H]2C3C[C@H](OS(O)(=S)=S)[C@H]4C[C@H](OS(O)(=S)=S)[C@@H](OS(O)(=S)=S)C[C@]4(C)[C@H]3CC[C@]12C (stereo partly drawn) (tested in a mixture with another compound) | 16 | 36* | x | x
CC(Sc1nnc(-c2ccc(C(C)(C)C)cc2)n1C)C(N)=O (stereo not drawn) | -45 | 24* | -10 | 4
CCOc1ccc(S(=O)(=O)NCCC(=O)NCC2(N3CCCCC3)CCCCC2)cc1 | -7 | 18 | 94* | 51*
Brc1ccc(-c2csc(/N=C/N3CCOCC3)n2)cc1 | 3 | 10 | 1 | -2
CCOc1ccc(Br)cc1CN(CC)CC | -6 | -13 | -2 | -1
CCCc1cc(=O)[nH]c(SCC(=O)Nc2nonc2N)n1 | 41* | -3 | 4 | 6
Cc1cc(C)nc(N/N=C/c2cc3c(cc2[N+](=O)[O-])OCO3)n1 | 8 | -13 | 55* | 11*
O=C(NCc1ccccc1)c1ccc(N2CCC3(CC2)CC(c2ccc(Cl)cc2)=NO3)c([N+](=O)[O-])c1 | 11 | 31* | 6 | 10
COc1ccc(NC(=O)Cn2cnc3c(cnn3-c3ccc(C)c(C)c3)c2=O)c(OC)c1 | 8 | 0 | 3 | 7
CC(=O)Nc1ccc2cc3ccc(NC(C)=O)cc3nc2c1 | 113 | 18 | 77* | 70*
CCCn1c(N)c(C(=O)CSc2ncn[nH]2)c(=O)n(C)c1=O | -9 | 0 | x | x
CCc1ccccc1NS(=O)(=O)c1ccc2c(c1)NC(=O)CC(=O)N2 | -4 | -7 | + | 113*
Cc1ccc(N2CC(C(=O)OCc3nnc(-c4ccccc4)o3)CC2=O)cc1 (stereo not drawn) | -7 | -3 | x | x
NC(=O)CCCn1c(C(=O)c2cc(Cl)c(N)c(Cl)c2)c2ccc(C(F)(F)F)cc2[n+]1[O-] | 0 | -10 | x | x
N/C(=N\OC(=O)CSc1ccccc1)c1ccc([N+](=O)[O-])cc1 | 41* | -17 | 3 | -3
COc1cccc(CNC(=O)COC(=O)C23CC4CC(CC(Cl)(C4)C2)C3)c1 | 2 | 1 | x | x
CCN(CC)CCNC(=O)c1ccc(NC(=O)c2cccc(S(=O)(=O)N3CCc4ccccc43)c2)cc1 | -64 | -10 | x | x
CC1CCCN(CC(=O)Nc2ccc(S(=O)(=O)N3C(C)CCCC3C)cc2)C1 (stereo not drawn) | -3 | -8 | x | x
COc1cc(CN2C[C@@H](CO)O[C@@H](n3cnc4c(N5CCN(c6ccccc6)CC5)ncnc43)C2)cc(OC)c1OC | -3 | 37* | x | x
CC1(C(=O)NCc2ccccc2)CSCC(=O)N1Cc1ccco1 (stereo not drawn) | x | 4 | x | x
Cc1ccc(Sc2cnc(N)nc2C)cc1 | 2 | 9 | + | 62*
O=c1cc(CSc2nnc(NC3CCCCC3)s2)nc2sccn12 | 0 | 9 | -2 | 6
SMILES | PABP1 MLLE inh | CendR NRP1 mod | eIF4H inh | PABP polyA inh
CCOC(=O)c1sc(NC(=S)NC(=O)c2ccc(OC)cc2)nc1C | 15 | 3 | -6 | -8
COc1ccccc1S(=O)(=O)CC(O)COc1ccc(C#N)cc1 (stereo not drawn) | -5 | 16 | -13 | 1
CC(C)n1c(O)c(N=NC(=O)CNC(=O)CCc2ccccc2)c2ccccc21 | -8 | -4 | -15 | 0
O=C(N/N=C/c1cc(Br)c(Br)o1)c1ccc2c(c1)OCCO2 | -52 | -38 | 76* | 54*
CCOc1ccc(S(=O)(=O)NCCC(=O)NCC(c2ccco2)N2CCCCC2)cc1 (stereo not drawn) | 9 | 6 | x | x
Oc1ccc(NCc2cccc(OCc3ccccc3)c2)cc1 | -24 | 6 | 69 | 36*
Cc1ccccc1CS(=O)(=O)c1ccc(C(=O)N2CCOCC2)cc1[N+](=O)[O-] | -4 | 12 | -8 | -1
COc1cccc(CN2C(=O)c3cccc(N)c3C2=O)c1 | 12 | -14 | 88* | 5.5*
CC(C)c1ccc(CNc2ccc([N+](=O)[O-])cn2)cc1 | -5 | -5 | 1 | -14
O=C(COC(=O)c1ncc(Cl)c(Cl)c1Cl)NCCc1ccccc1 | 0 | 0 | x | x
O=C1CSC(c2ccc([N+](=O)[O-])cc2)N1c1ccccc1 (stereo not drawn) | 7 | -3 | -4 | 5
O=C(NC(=S)NNS(=O)(=O)c1ccc(Cl)cc1)c1cccnc1 | 40* | 0 | 18 | 1
O=c1c(-c2ccc(O)cc2)coc2c(C3O[C@H](CO)[C@@H](O)[C@H](O)[C@H]3O)c(O)ccc12 (stereo partly drawn) | -5 | 5 | 4 | 4
O=C(/C=C/c1cccnc1)c1ccc(NC(=O)c2cccc(Br)c2)cc1 | 6 | 19* | -2 | -7
O=C(c1ccc(S(=O)(=O)Cc2ccccc2Cl)c([N+](=O)[O-])c1)N1CCOCC1 | 11 | 17* | -12 | -5
O=C(c1ccccc1F)N1CCN=C1SCc1cccnc1 | 5 | 3 | -8 | 5
N#C/C(=N\Nc1ccc(S(=O)(=O)N2CCCCC2)cc1)C(N)=S | 11 | -7 | -5 | -9
COc1ccc(S(=O)(=O)N2CCC3(CC2)OCCN3S(=O)(=O)c2ccccc2)cc1OC | -10 | 8 | x | x
O=C(CCS(=O)(=O)c1ccccc1)N1CCCc2ccccc21 | -5 | 14 | -8 | -3
CN1CCc2c(sc3nc(SCC(N)=O)n(-c4ccccc4)c(=O)c23)C1 | -41 | -28 | 122* | 103*
COc1cc(/C=C2\SC(=O)NC2=O)ccc1OCC(=O)N1CCOCC1 | -5 | 2 | x | x
CCC1(c2ccccc2)SCC(c2ccccc2)=NC1=O (stereo not drawn) | -7 | -2 | x | x
O=C1C[C@H]2CCCCC(=O)N3CC[C@@H](C1)[C@@H]23 | 5 | 0 | x | x
COc1ccc(C(CNc2ccc(S(=O)(=O)N3CCCC3)cc2[N+](=O)[O-])N2CCCC2)cc1 (stereo not drawn) | -1 | 26* | -3 | 15
CCN(CC)CCn1c(NCc2cccc(OC)c2OC)nc2ccccc21 | -4 | 21* | -1 | -7
SMILES | PABP1 MLLE inh | CendR NRP1 mod | eIF4H inh | PABP polyA inh
Cc1c(-c2ccnc3cc(C(=O)O)nn23)cnn1C | -6 | 10 | 18 | 0
Cc1cccc(OCC(=O)N(Cc2ccccc2)c2c(N)n(Cc3ccccc3)c(=O)[nH]c2=O)c1 | -14 | 0 | x | x
CN(Cc1ccccc1)C(=O)COC(=O)/C=C/c1ccco1 | 5 | 2 | 82* | 25*
O=C(Cc1ccsc1)NNC(=O)c1ccccc1Cl | 13 | 3 | x | x
COC(=O)CCCC1=CC2=C(c3ccccc3)C(=O)C(C)(OC(=O)C3CCCC3)C(=O)C2=CN1Cc1ccco1 (stereo not drawn) | 37 | 30* | 60 | 39*
COc1cc(NCCCCCCN)c2ncccc2c1OC | 18 | 31* | x | x
CCCn1nnnc1NCc1cccc(OC)c1OC | 6 | 15 | -8 | -7
Cc1ccc(CNC(=O)CSc2n[nH]c(N)n2)cc1 | 8 | 24* | -6 | -6
Cc1ccc(CNC(=O)Cn2ccc(NC(=O)OCc3ccccc3)nc2=O)o1 | -2 | 7 | x | x
CCOc1ccc(N2C(=O)C(Cl)=C(Nc3ccccc3O)C2=O)cc1 | -5 | -68 | 11* | 52

Assay outcomes deposited in PubChem BioAssay by Sanford-Burnham Center for Chemical Genomics.
